Hit rate of the full screen: of about 290,000 compounds, about 2,300 (0.79%) were called active. No stated cut-off is given here; in the data, active means inhibition above about 22%; inactive means the rest. Shown is part of a subset that was picked to be rich in actives.
Assay: cytotoxicity in IEC-6 intestinal epithelial cells, primary screen, cytotoxicity control for KLF5 inhibitor project, cell-based, luminescence (AID 1825);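 further: 0% = plate median of test compound wells and 100% = cytotoxic reference compound wells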
Details: IEC-6 cytotoxicity, luminescence viability; at 5 µM; active compounds read high
For CC(C)OC(=O)CN1C(=O)c2ccccc2C1=O, the inhibition was 1.2% (inactive). In the case of Cc1onc(NC(=O)c2ccc([N+](=O)[O-])o2)c1Br, the inhibition is reported as 46.1% (active). With O=C(Nc1nc2ccc([N+](=O)[O-])cc2s1)c1ccc(S(=O)(=O)N2CCCc3ccccc32)cc1 the inhibition was 2.9% (inactive). For COc1ccccc1CCNC(=O)c1c(C)nn(CC(C)C)c1Cl, the inhibition was -4.6% (inactive). For CCOC(=O)N1CCN(CCC(=O)Nc2ccccc2)CC1, the inhibition was -5.3% (inactive). In the case of Cc1ccc(NC(=O)C(C)c2cccc(C(=O)c3ccccc3)c2)cc1 (stereo not drawn), the inhibition is reported as 3.2% (inactive). With CCOc1ccc2nc(Nc3nc4ccc(NC(C)=O)cc4s3)sc2c1 the inhibition was -2.2% (inactive). With CCOc1ccccc1NC(=O)Cn1nnc(C(=O)NCc2cccs2)c1N the inhibition was 84.2% (active). For O=c1cc(-c2ccccc2)[nH]c2cc(F)ccc12, the inhibition was 80.7% (active). With CCc1ccccc1NC(=S)Nc1cc(OC)c(NC(=O)C(C)C)cc1OC the inhibition was -1.1% (inactive). For CC(=O)NC1=NN(C(C)=O)C(C)(c2ccc(Cl)s2)S1 (stereo not drawn), the inhibition was 23.7% (active). With CCOc1cccc(-n2nnnc2-c2ccc(OC)cc2)c1 the inhibition was 58.4% (active). For Fc1cccc(CSc2nnc3ccc(-c4ccncc4)nn23)c1, the inhibition was -4% (inactive). With COc1ccc(-c2nc3n(c(=O)c2C#N)CCS3)c(OC)c1 the inhibition was 1.6% (inactive). In the case of Cc1cc(C(=O)CCl)c(C)n1CC1COc2ccccc2O1 (stereo not drawn), the inhibition is reported as -0.4% (inactive). In the case of Cc1cccc(Nc2nc(-c3ccccc3)cs2)n1, the inhibition is reported as 5.9% (inactive). With CCOC(=O)CSC1=C(C#N)C(c2sccc2C)CC(=O)N1 (stereo not drawn) the inhibition was 81.1% (active). For Cc1cc(C(=O)OCC(=O)NCc2ccco2)c(C)n1-c1ccccc1, the inhibition was 33.2% (active). With Cc1cc(C(=O)NC2CC(C)(C)Cc3c2cnn3-c2ccccc2)n[nH]1 (stereo not drawn) the inhibition was 7.1% (inactive). For CC(=O)NCC(=O)NC1CCCc2c1cnn2-c1ccccc1F (stereo not drawn), the inhibition was -1.9% (inactive). For Cc1ccc(/C=N/NC(=O)COc2ccccc2-c2ccccc2)cc1, the inhibition was 85.6% (active). With CCOC(=O)C(=Cc1ccccc1OC)C(=O)OCC the inhibition was -0.6% (inactive). In the case of COc1ccc(CNS(=O)(=O)c2ccc(-c3cnc(C4CC4)o3)cc2)cc1, the inhibition is reported as -1.9% (inactive). With CSc1nnc2ccc(-c3ccc(C)cc3)nn12 the inhibition was 23.2% (active). In the case of COc1ccc(CCNC(=O)c2c(C)nn(-c3ccccc3)c2Cl)cc1, the inhibition is reported as -1.7% (inactive). In the case of O=C(Nc1ccccc1Cl)Nc1cccc2cccnc12, the inhibition is reported as 3.4% (inactive). With NS(=O)(=O)c1cccc(NC(=O)CSc2nc3ccccc3n2-c2ccccc2)c1 the inhibition was -1.5% (inactive). With COc1cccc2cc(-c3cc(=O)oc4cc(C)c(O)cc34)oc12 the inhibition was -3.7% (inactive). In the case of CCSc1nnc(-c2cc3c(s2)-c2ccccc2CC3)o1, the inhibition is reported as 5.3% (inactive). For COc1ccc(C2CC(=O)Nc3cc(C)c(C)cc32)c(OC)c1OC (stereo not drawn), the inhibition was 1.9% (inactive). For Cc1cccc(C(=O)NCCCN(C)CCCNC(=O)c2cccc(C)c2)c1, the inhibition was -0.9% (inactive). For CCOc1ccc(NC(=O)CC(Cc2ccc(Cl)cc2)C(=O)O)cc1 (stereo not drawn), the inhibition was 5.3% (inactive). For CSc1ccc(/C=N\NC(=O)COc2ccc(Cl)cc2Br)cc1, the inhibition was 7.1% (inactive). For COCCN1C(=O)C(=O)/C(=C(/O)c2ccc(S(=O)(=O)N3CCOCC3)cc2)C1c1ccc(OC)c(OC)c1 (stereo not drawn), the inhibition was 5.3% (inactive). In the case of Cc1cccc2c1N(CC(=O)OC(C)C)C(=O)C2=O, the inhibition is reported as 2.7% (inactive). In the case of C[C@@H]1C[C@@H]2O[C@H]2/C=C\C=C\C(=O)Cc2c(Cl)c(O)cc(O)c2C(=O)O1, the inhibition is reported as 44.5% (active). For CC(C)[C@@H]1COC(c2cccc(C3=N[C@H](C(C)C)CO3)c2)=N1, the inhibition was 2.1% (inactive). In the case of CCn1c(SCC(=O)NC2=NCCS2)nnc1C(C)NC(=O)c1ccccc1F (stereo not drawn), the inhibition is reported as 0.1% (inactive). In the case of O=C(CSc1ncn[nH]1)N/N=C/c1ccc(F)cc1, the inhibition is reported as 2.8% (inactive). For CC(C)c1cc(C(=O)O)n[nH]1, the inhibition was 1.7% (inactive). For CCC(CC)c1nnc(NC(=O)C2CCN(C(=O)c3ccco3)CC2)s1, the inhibition was -0.9% (inactive). For Cc1cccc(CNS(=O)(=O)c2ccc(-c3cnc(C4CC4)o3)cc2)c1, the inhibition was 4.4% (inactive). With CC(=O)N(c1ccc2oc(=O)sc2c1)S(=O)(=O)c1ccc(C)cc1 the inhibition was -2.8% (inactive). In the case of Cn1cccc1/C=N/NC(=O)CNc1cccc2ccccc12, the inhibition is reported as 47.6% (active). For Cn1c(Nc2cccc(Cl)c2)nc2ccccc21, the inhibition was 4.2% (inactive). In the case of Cc1cnc(NC(=O)c2ccc(Cl)nc2)s1, the inhibition is reported as -6.8% (inactive). For COc1ccccc1NC(=O)c1ccc(C)s1, the inhibition was 34.8% (active). In the case of Cc1ccccc1NCC(=O)N/N=C\c1ccc([N+](=O)[O-])s1, the inhibition is reported as -4.9% (inactive). In the case of O=C(N/N=C/c1coc2ccccc2c1=O)c1cc2ccccc2o1, the inhibition is reported as 4.7% (inactive). With Cc1cccc(C(=O)N2CCN(S(=O)(=O)N3CCCCC3)CC2)c1 the inhibition was -0.2% (inactive). For Cc1cccc(NC(=S)NC(=O)c2ccc(Br)o2)c1, the inhibition was 1.6% (inactive). In the case of CCSc1nnc(NC(=O)c2ccc(C)cc2)s1, the inhibition is reported as 2.1% (inactive). With Cc1ccccc1NC(=O)c1ccccc1NS(=O)(=O)c1cccc2cccnc12 the inhibition was -2.7% (inactive). With CC1CC(C)CN(C(=O)CCNC(=O)Cn2cnc3ccccc3c2=O)C1 (stereo not drawn) the inhibition was 0.9% (inactive). With COc1cccc(CNC(=O)c2nnn(CC(=O)Nc3cc(Cl)ccc3C)c2N)c1 the inhibition was 19.7% (inactive). In the case of COc1ccc(Nc2cc(=O)oc3ccccc23)cc1, the inhibition is reported as 46.4% (active). For C=C(C)Cn1c(C)cc(C)c(S(=O)(=O)c2ccccc2C)c1=O, the inhibition was -2.1% (inactive). With O=C(COC(=O)c1cc(S(=O)(=O)N2CCCCC2)ccc1Cl)NCc1ccco1 the inhibition was 6.2% (inactive). With CCN(Cc1nc2ccccc2c(=O)[nH]1)Cc1cc(=O)oc2cc(C)c(C)cc12 the inhibition was 2% (inactive). For COc1cccc(NC(=O)CN(C)C(=O)c2ccccc2CCc2ccccc2)c1, the inhibition was -3.1% (inactive). For Cc1ccc(CNC(=O)C2CC(c3ccccc3[N+](=O)[O-])=NO2)o1 (stereo not drawn), the inhibition was 4.8% (inactive). For CSc1ncc(Cl)c(C(=O)Nc2cc(C)ccc2C)n1, the inhibition was 4.1% (inactive). For C/C(=N\NC(=O)Cc1ccc(Cl)cc1)c1ccccn1, the inhibition was -2.8% (inactive).
